This is an account of results in PubChem BioAssay.

Molecules are shown by their SMILES. The source made the active and inactive calls.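 Rule for the calls, unless noted: active = compounds whose cell count with miR-34 switched on is under 0.7 times the count with it off; inactive = the rest.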 Where a SMILES comes first, the peptide text is derived from it. The star is where a group is joined. Cbz = O=C(OCc1ccccc1)*

A short description of experiment [1]: viability loss with induced miR-34 in A549 – imaging, A549 dox-inducible miR-34, nuclei and caspase counts, primary screen (AID 1347080). Particulars: A549 miR-34 inducible, Hoechst nuclei count, 48 h.
A short description of experiment [2]: MELAS cybrid and Rieske KO viability enhancers – cell-based, MELAS cybrids, Rieske KO mouse fibroblasts, CellTiter-Glo, primary screen (AID 1508586;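 active = mean z-score across replicates of 1.96 or higher in either the MELAS or the Rieske mutant cell line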;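 note: z relative to plate mean and SD of compound and empty wells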). Particulars: low glucose.
Setting [3] is: stronger effect = lower value, cell number ratio, induced over uninduced.
[4] abbreviates: measured here: relative caspase fold change +Dox/-Dox.
Where [5] appears, read: measured here: total cells with miR-34 induction, stronger effect = lower value.
Setting [6] is: measured here: total cells without miR-34 induction.
Setting [7] is: MELAS cybrid survival, CellTiter-Glo 48 h, stronger effect = higher value.
Where [8] appears, read: Rieske KO mouse fibroblast survival, CellTiter-Glo 72 h.
Note: test concentration not given here.

In the case of `Cn1c(=O)c(F)c(Nc2ccc(I)cc2F)c2c(=O)n(CC(O)CO)cnc21` (stereo unspecified), the figures for the fold change in experiment [1] (setting [3]) and in experiment [1] (setting [4]) were 1.04 (inactive) and 0.57, respectively. The figures for the cell count in experiment [1] (setting [5]) and in experiment [1] (setting [6]) were 3130 and 3010, respectively. In addition, the z-score is -0.414 (inactive) in experiment [2] (setting [7]) and -1.17 in experiment [2] (setting [8]).

Consider `Cc1[nH]c2ccccc2c1C1=C(NCCc2ccc(F)cc2)C(=O)N(C)C1=O`, for which the values for the fold change in experiment [1] (setting [3]) and in experiment [1] (setting [4]) were 0.916 (inactive) and 0.466, respectively. Besides, the results for the cell count in experiment [1] (setting [5]) and in experiment [1] (setting [6]) were 2210 and 2410, respectively. For the same molecule, the results for the z-score in experiment [2] (setting [7]) and in experiment [2] (setting [8]) were -0.365 (inactive) and 1.08, respectively.

Turning to `CC(C)c1nc(CN(C)C(=O)NC(CCN2CCOCC2)C(=O)NC(CCC(Cc2ccccc2)NC(=O)OCc2cncs2)Cc2ccccc2)cs1` (stereo unspecified), the fold change in experiment [1] (setting [3]) was 0.977 (inactive); in experiment [1] (setting [4]), 0.47. In addition, the cell count was 5730 in experiment [1] (setting [5]) and 5860 in experiment [1] (setting [6]). Also, the z-score is -0.312 (inactive) in experiment [2] (setting [7]) and -0.261 in experiment [2] (setting [8]).

Take `CCOc1ccc2ccccc2c1C(=O)NC1C(=O)N2C(C(=O)O)C(C)(C)S[C@H]12` (stereo partly specified): the values for the fold change in experiment [1] (setting [3]) and in experiment [1] (setting [4]) were 1.19 (inactive) and 0.989, respectively. The cell count in experiment [1] (setting [5]) worked out at 8800; in experiment [1] (setting [6]), 7400. Besides, the z-score in experiment [2] (setting [7]) was -0.279 (inactive); in experiment [2] (setting [8]), -0.179.

`O=C1NC(=O)C(=Cc2ccc(-c3ccc(F)cc3)o2)S1`: the fold change was 0.882 (inactive) in experiment [1] (setting [3]) and 0.688 in experiment [1] (setting [4]). The cell count in experiment [1] (setting [5]) worked out at 8240; in experiment [1] (setting [6]) it was 9340. In addition, the z-score in experiment [2] (setting [7]) is -0.386 (inactive); in experiment [2] (setting [8]), 0.141.

In the case of `CC(=O)c1cc([N+](=O)[O-])c(Sc2cccc(Cl)c2Cl)s1`, the fold change in experiment [1] (setting [3]) was 0.882 (inactive); in experiment [1] (setting [4]), 0.345. For the same molecule, the cell count in experiment [1] (setting [5]) came to 7980; in experiment [1] (setting [6]) it was 9050. The z-score in experiment [2] (setting [7]) is -0.31 (inactive); in experiment [2] (setting [8]), 0.849.

`CC1(C)S[C@@H]2C(NC(=O)C(N)c3ccc(O)cc3)C(=O)N2C1C(=O)O` (stereo partly specified): the figures for the fold change in experiment [1] (setting [3]) and in experiment [1] (setting [4]) were 0.958 (inactive) and 0.664, respectively. In addition, the cell count in experiment [1] (setting [5]) amounted to 9670; in experiment [1] (setting [6]), 10100. The z-score is -0.365 (inactive) in experiment [2] (setting [7]) and 0.721 in experiment [2] (setting [8]).

In the case of `CC(C)(C)NS(=O)(=O)c1cncc(-c2cc(F)c3nc(N)nn3c2)c1`, the fold change is 0.874 (inactive) in experiment [1] (setting [3]) and 1.55 in experiment [1] (setting [4]). The cell count in experiment [1] (setting [5]) came to 8160; in experiment [1] (setting [6]) it was 9340. Moreover, the z-score was -0.353 (inactive) in experiment [2] (setting [7]) and -0.161 in experiment [2] (setting [8]).

With `CC(CCC(=O)O)C1CC[C@H]2[C@@H]3CC[C@@H]4CC(O)CC[C@]4(C)[C@H]3CC[C@]12C` (stereo partly specified), the fold change in experiment [1] (setting [3]) is 0.884 (inactive); in experiment [1] (setting [4]) it was 1.13. Further, the cell count in experiment [1] (setting [5]) is 7640; in experiment [1] (setting [6]) it was 8650. For the same molecule, the z-score was -0.0806 (inactive) in experiment [2] (setting [7]) and -0.272 in experiment [2] (setting [8]).

Turning to `O=C(CCc1ccc(O)cc1)c1c(O)cc(O)cc1OC1OC(CO)C(O)C(O)C1O` (stereo unspecified), the fold change was 0.988 (inactive) in experiment [1] (setting [3]) and 0.673 in experiment [1] (setting [4]). Also, the cell count in experiment [1] (setting [5]) is 10200; in experiment [1] (setting [6]) it was 10400. Moreover, the z-score is -0.378 (inactive) in experiment [2] (setting [7]) and 0.518 in experiment [2] (setting [8]).

Turning to `CCNC(=O)c1[nH]nc(-c2cc(Cl)c(O)cc2O)c1-c1ccc(OC)cc1`, the fold change in experiment [1] (setting [3]) is 1.1 (inactive); in experiment [1] (setting [4]), 0.416. The cell count in experiment [1] (setting [5]) turned out to be 3020; in experiment [1] (setting [6]), 2740. Also, the z-score in experiment [2] (setting [7]) was 2.3 (active); in experiment [2] (setting [8]), -0.612.

As for `CC1(C)[C@@H](O)CC[C@@]2(C)[C@H]1CC[C@]1(C)[C@H]2C(=O)C=C2[C@H]3C[C@@](C)(C(=O)O)CC[C@]3(C)CC[C@]21C`, the fold change in experiment [1] (setting [3]) was 0.897 (inactive); in experiment [1] (setting [4]), 0.953. Besides, the cell count was 7890 in experiment [1] (setting [5]) and 8800 in experiment [1] (setting [6]). Also, the figures for the z-score in experiment [2] (setting [7]) and in experiment [2] (setting [8]) were -0.219 (inactive) and 0.479, respectively.

As for `O=C1NC(=O)C(=Cc2ccc3nccc(-c4ccncc4)c3c2)S1`, the fold change in experiment [1] (setting [3]) was 0.936 (inactive); in experiment [1] (setting [4]), 0.601. For the same molecule, the cell count in experiment [1] (setting [5]) amounted to 1700; in experiment [1] (setting [6]), 1820. For the same molecule, the z-score is 0.995 (inactive) in experiment [2] (setting [7]) and -1.12 in experiment [2] (setting [8]).

In the case of `CC(C)(C)c1cc(C(=O)C(C#N)=NNc2cccc(Cl)c2)no1`, the fold change is 0.873 (inactive) in experiment [1] (setting [3]) and 0.45 in experiment [1] (setting [4]). The cell count in experiment [1] (setting [5]) turned out to be 4320; in experiment [1] (setting [6]), 4950. For the same molecule, the z-score in experiment [2] (setting [7]) is -0.557 (inactive); in experiment [2] (setting [8]), -3.22.

`CC(C)c1nc(N(C)S(C)(=O)=O)nc(-c2ccc(F)cc2)c1C=CC(O)CC(O)CC(=O)O` (stereo unspecified): the results for the fold change in experiment [1] (setting [3]) and in experiment [1] (setting [4]) were 0.92 (inactive) and 0.647, respectively. Also, the results for the cell count in experiment [1] (setting [5]) and in experiment [1] (setting [6]) were 8010 and 8710, respectively. Besides, the z-score in experiment [2] (setting [7]) was 0.606 (inactive); in experiment [2] (setting [8]), -0.0253.

In the case of `CS(=O)(=O)c1ccc(C(O)C(CF)NC(=O)C(Cl)Cl)cc1` (stereo unspecified), the results for the fold change in experiment [1] (setting [3]) and in experiment [1] (setting [4]) were 0.937 (inactive) and 0.642, respectively. In addition, the figures for the cell count in experiment [1] (setting [5]) and in experiment [1] (setting [6]) were 8270 and 8820, respectively. Also, the z-score in experiment [2] (setting [7]) is 0.0143 (inactive); in experiment [2] (setting [8]) it was -0.0314.

Turning to `CN(C)CCC=C1c2ccccc2Sc2ccc(Cl)cc21`, the fold change in experiment [1] (setting [3]) was 1.02 (inactive); in experiment [1] (setting [4]), 0.667. The cell count is 7540 in experiment [1] (setting [5]) and 7420 in experiment [1] (setting [6]). In addition, the z-score in experiment [2] (setting [7]) was -0.469 (inactive); in experiment [2] (setting [8]), -0.0938.

With `CN(C)C1C(=O)C(C(N)=O)=C(O)[C@@]2(O)C(=O)C3=C(O)c4c(O)ccc(Cl)c4C(O)[C@H]3C[C@@H]12` (stereo partly specified), the fold change was 0.836 (inactive) in experiment [1] (setting [3]) and 1.66 in experiment [1] (setting [4]). In addition, the cell count in experiment [1] (setting [5]) came to 6970; in experiment [1] (setting [6]), 8340. Moreover, the values for the z-score in experiment [2] (setting [7]) and in experiment [2] (setting [8]) were 3.28 (active) and 5.13, respectively.

`CC(C)CC(C=O)NC(=O)C(CC(C)C)NC(=O)C(CC(C)C)NC(=O)OCc1ccccc1` (stereo not drawn) (Cbz-Leu-Leu-Leu-aldehyde; configuration not given here): the fold change in experiment [1] (setting [3]) is 0.872 (inactive); in experiment [1] (setting [4]), 0.735. In addition, the cell count amounted to 2300 in experiment [1] (setting [5]) and 2640 in experiment [1] (setting [6]). For the same molecule, the z-score is -0.114 (inactive) in experiment [2] (setting [7]) and -3.43 in experiment [2] (setting [8]).

As for `CC1O[C@@H](OC2C(Oc3cc(O)c(C(=O)CCc4ccc(O)cc4)c(O)c3)OC(CO)C(O)C2O)C(O)C(O)C1O` (stereo partly specified), the fold change in experiment [1] (setting [3]) is 0.973 (inactive); in experiment [1] (setting [4]) it was 0.587. The cell count in experiment [1] (setting [5]) amounted to 8080; in experiment [1] (setting [6]), 8300. Further, the z-score in experiment [2] (setting [7]) was -0.155 (inactive); in experiment [2] (setting [8]), -0.191.

As to `CC1(C)OC2C[C@H]3[C@@H]4CCC5=CC(=O)CC[C@]5(C)[C@]4(F)C(O)C[C@]3(C)[C@@]2(C(=O)CCl)O1` (stereo partly specified), the results for the fold change in experiment [1] (setting [3]) and in experiment [1] (setting [4]) were 0.851 (inactive) and 0.816, respectively. Besides, the results for the cell count in experiment [1] (setting [5]) and in experiment [1] (setting [6]) were 4440 and 5220, respectively. Also, the z-score is -0.306 (inactive) in experiment [2] (setting [7]) and -0.265 in experiment [2] (setting [8]).
